Compound activity: PubChem, several laboratories
Most compounds without a hit are left out; they make up all but 13% or so of the library.
Lmaj promast: Leishmania major promastigote growth inhibition; Leishmania major promastigotes, resazurin fluorescence viability; inhibition, % at 10 µM; hit rate 9% among 200,000; in the data active means inhibition above about 50%;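 further: promastigotes grown with compound for 44 hours at 28 °C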
WT yeast gro inh: growth inhibition of WT yeast, mitochondrial fusion screen; AID 1362; inhibition, % at 10 µM; hit rate 2.1% among 190,000; mitochondrial fusion phenotypic screen, WT strain; in the data active means inhibition above about 58%; tested in S. cerevisiae
CHOP inh: CHOP inhibition in unfolded protein response. CHO-K1 CHOP-promoter luciferase, tunicamycin-induced, 15-18 h. inhibition, % at 10 µM. hit rate 3.8% among 220,000;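 active means compounds that reduced the stress-induced luciferase reporter signal by more than about 70% of percent inhibition, limit read from the data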;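 further: 0% = tunicamycin plus vehicle and 100% = wells without tunicamycin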
RAM inhibit: yeast RAM network inhibition; inhibition, % at 50 µM; S. cerevisiae dse1pr::URA3 reporter, 5-FOA growth OD615, 2 d; analog-sensitive cbk1-as2 kinase mutant strain; hit rate 1.8% among 190,000; AID 868;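 active means inhibition above a set limit, 3 SD over mean compound inhibition, cut at about 8.4% in these data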;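 further: 0% = DMSO-only wells with no growth and 100% = 10 µM 1-NA-PP1 full growth; inhibition rescues growth on 5-FOA so higher OD means more RAM inhibition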
The depositor's hits bear a star; x = no result given.

SMILES	Lmaj promast	WT yeast gro inh	CHOP inh	RAM inhibit
Cc1ccc(-c2csc(C3=C(O)CN(NC(=O)c4ccc([N+](=O)[O-])cc4)C3=N)n2)cc1	-5	7	4	8.6*
COc1ccc(C2CC(c3ccccc3)=NN2c2ccc(N)cc2)cc1 (stereo unspecified)	8	38	91*	6
CCOC(=O)c1c(C)oc2c1c(C(c1ccncc1)N1CCOCC1)c(O)c1ccccc12 (stereo unspecified)	73*	32	13	0
COc1ccc(CC(=O)NCc2n[nH]c(=S)n2-c2cccc(Cl)c2)cc1	4	-8	-14	2
COc1ccc(Nc2nc(Cl)nc(Nc3ccc(OC)cc3)n2)cc1	20	-8	71*	7
O=C(COc1ccc(C(=O)c2ccccc2)cc1)NCC(=O)Nc1ccccc1Br	62*	4	9	3
CCOC(=O)C1=C(c2ccccc2)NC(SCC(N)=O)=C(C#N)C1c1cccnc1 (stereo unspecified)	31	-1	4	0
C/C(=C\c1ccccc1)CN(C)CCN(C)C	97*	-12	2	0
c1cncc(C(c2nnnn2C2CCCCC2)N2CCN3CCCC3C2)c1 (stereo unspecified)	-7	-5	2	-1
COC(=O)Cn1c(=N)n(CCN2CCCCC2)c2ccccc21	3	-10	-4	0
COc1cc(CNc2ccc(CNc3ncn[nH]3)cc2)ccc1OCc1ccccc1	13	-15	22	5
Cc1cccn2c(=O)c(/C=N/O)c(N3CCOCC3)nc12	-6	-14	11	-1
O=C(CCN1C(=O)c2ccc([N+](=O)[O-])cc2C1=O)Nc1cccc(O)c1	-6	-15	-1	3
Cc1c(N2C(=O)CS/C2=N\N=C\c2ccc(Cl)cc2)c(=O)n(-c2ccccc2)n1C	77*	18	-15	2
CCc1nnc(NC(=O)c2cc(S(=O)(=O)N3CCOCC3)ccc2N2CCCCC2)s1	10	-24	72*	3
O=C(Nc1ccc(S(=O)(=O)N2CCCC2)cc1)C1CCCN1C(=O)c1cccs1 (stereo unspecified)	-8	-16	16	2
Cc1ccc(N2CC(C(=O)Nc3nnc(SCC(=O)Nc4nc(C)cs4)s3)CC2=O)cc1 (stereo unspecified)	49	-9	71*	6
CCOC(=O)c1c(NC(=O)Cn2ccsc2=N)sc(C)c1C	23	7	0	1
COc1ccc(CCN(C)C(=O)CSc2nnnn2C)cc1OC	-4	-7	8	-1
CC(=O)c1ccc(OC(=O)C(CCS(C)(=O)=O)N2C(=O)c3ccccc3C2=O)cc1 (stereo unspecified)	67*	-2	3	3
COc1ccc(C(=O)Nc2nc3ccccc3s2)cc1OC	69*	68*	15	1
O=C(NCCCN1CCOCC1)c1ccc(Br)cc1	52*	-4	-31	1
COC(=O)c1c(C)[nH]c(-c2csc(N)n2)c1C	2	-1	-25	2
CC(C)c1ccc(CN2CCN(C(=O)CCl)CC2)cc1	99*	4	-136	1
CC1CCc2nn(CC(=O)Nc3ccc(F)cc3F)cc2C1 (stereo unspecified)	-8	19	31	2
SMILES	Lmaj promast	WT yeast gro inh	CHOP inh	RAM inhibit
CCOc1ccc(N2C(=O)C(CC(=O)Nc3ccc(F)cc3)N(Cc3ccccn3)C2=S)cc1 (stereo unspecified)	68*	-7	9	1
Cc1nn2c(NCCCN(C)C)c3c(nc2c1-c1ccccc1)CCC3	100*	23	93*	3
CN1CCc2c(n(CC(O)CNCc3ccccc3)c3ccccc23)C1=O (stereo unspecified)	22	1	36	0
COCCN(C(=S)Nc1cc(C)cc(C)c1)C(C)c1cccs1 (stereo unspecified)	11	15	30	3
COc1cc(NC(=O)COc2ccc(Cl)cc2)ccc1-c1cc2ccccc2oc1=O	63*	0	26	1
CC(C)C(NC(=O)C12CC3CC(CC(C3)C1)C2)C(=O)O (stereo unspecified)	52*	-35	-1	1
Cc1cccc(C)c1OCC(O)CN(Cc1ccccc1O)C1CCCCC1 (stereo unspecified)	94*	24	85*	-1
C[N+]1([O-])[C@@H]2Cc3cc4c(cc3[C@@H]1Cc1cc3c(cc12)OCO3)OCO4 (stereo partly specified)	x	x	-8	x
O=C(CC(Nc1ccccc1)c1ccccc1)C1CC1 (stereo unspecified)	x	x	-8	x
CCN(CC)S(=O)(=O)c1ccc(OC)c(NC(=S)Nc2cccc(C)c2C)c1	97*	-13	11	2
CC(=O)c1cccc(S(=O)(=O)NCC2CCCCC2)c1	-5	-10	21	2
Cc1ccc2cc(C(c3nnnn3C3CCCC3)N3CCN(c4ccccc4)CC3)c(=O)[nH]c2c1 (stereo unspecified)	76*	-7	40	3
Cc1cc(C(F)(F)F)n(-c2nc(C(=O)NN)cs2)n1	-8	-6	15	1
Cc1ccccc1OCC(=O)OCC(=O)NCc1cccs1	-8	16	13	4
CCOC(=O)/C(=C\c1cccnc1)C(=O)c1cc(C(C)=O)c(Nc2ccccc2)s1	100*	84*	x	2
COc1cc(OC)cc(N(C(=O)C2COc3ccccc3O2)C(C(=O)NC2CCCCC2)c2ccc(O)cc2)c1 (stereo unspecified)	64*	7	48	6
O=C(Nc1ccc(S(=O)(=O)Nc2ncccn2)cc1)c1cccc(S(=O)(=O)N2CCOCC2)c1	x	x	-1	x
CC1(C)Cc2c(sc3nc(N/N=C/c4ccccc4)[nH]c(=O)c23)CO1	1	-8	81*	4
O=C(CSCc1cccc(Cl)c1)NCc1ccc2c(c1)OCO2	39	-2	11	-1
Cc1ccc(OCC(=O)c2ccc3c(c2)CCCC3)cc1C	-3	58*	48	3
O=C(NCC1CCCO1)C1CCCN1C(=O)Nc1ccc(Cl)cc1 (stereo unspecified)	-3	-19	8	0
COc1ccc(C)cc1N=Nc1ccc(O)c2ncccc12	100*	20	104*	0
CCOc1ccccc1NC(=O)C(=O)/C=C(\O)c1cc(OC)ccc1OC	44	-8	95*	7
COc1cc(OC)cc(-c2n[nH]c(=S)n2-c2cc(OC)ccc2OC)c1	100*	-2	24	5
Cc1ccc(-c2noc(CN3C(C)CCCC3C)n2)cc1 (stereo unspecified)	-4	16	58	1
SMILES	Lmaj promast	WT yeast gro inh	CHOP inh	RAM inhibit
NC(=O)COc1ccccc1/C=C1/SC(=O)N(CC(=O)N2CCc3ccccc3C2)C1=O	95*	-11	-1	3
CSc1ncc(CN2CCN(C3CCCCC3)C(CCO)C2)cn1 (stereo unspecified)	-6	-17	1	1
C=CCN(c1ccccc1)S(=O)(=O)c1ccc(Cl)c(C(=O)OCC(=O)c2[nH]c(C)c(C(C)=O)c2C)c1	76*	7	44	5
COc1cc(NC(=S)N2CCc3ccccc3C2)cc(OC)c1	-7	40	2	1
O=S(=O)(/C=C/c1ccccc1)N1CCN(c2nc(-c3ccccc3)nc3ccccc23)CC1	65*	-11	2	3
CCOC(=O)C1CCN(C(=S)Nc2ccc(C)cc2)CC1	-6	12	7	-1
NS(=O)(=O)c1ccc(CCNC(=O)C2CCN(S(=O)(=O)c3ccc(Br)s3)CC2)cc1	-5	-12	6	2
CN(C(=O)c1ccc(C(=O)N(C)C2CCCCC2)cc1)C1CCCCC1	-2	x	x	x
